Laboratory results reported in PubChem BioAssay AID1159580 (chemical genetic matrix, 2015).
The whole screen tested about 5,500 compounds, of which about 2,000 (36%) were called active. Another 18% or so got no clear call; they are omitted. Rule as the data show it: active = normalized growth mostly below about 0.91 (no sharp cut-off); inconclusive = no clear call, values can overlap the other calls; inactive = mostly above about 0.92. The list shows a part of the results.

Assay: chemical genetic growth profiling, strain panel (AID 1159580);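 also: tested at 20 µM; growth read once vehicle control cultures reached saturation at 30 °C; 1 = growth at the plate median or of vehicle wells; lower values mean less growth of the strain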
Settings: growth OD

Measured: normalized growth

CC(=O)O[C@H]1CC[C@@]2(C)C(=CCC3C2CC[C@@]2(C)C3CC[C@@H]2C(C)CCCC(C)C)C1 (stereo partly drawn)
inactive: S. cerevisiae deletion strains, locus YJR066W, strain TOR1, active compounds read low 0.96 | S. cerevisiae deletion strains, locus YKL009W, strain mrt4, active compounds read low 1.05 | S. cerevisiae deletion strains, locus YKL068W, active compounds read low 1 | S. cerevisiae deletion strains, locus YKL085W, strain MDH1 (second series), active compounds read low 1.01 | S. cerevisiae deletion strains, locus YKL085W, strain MDH1, active compounds read low 1.01 | S. cerevisiae deletion strains, locus YKL160W, strain elf1, active compounds read low 0.997 | S. cerevisiae deletion strains, locus YKL190W, strain CNB1, active compounds read low 1.01 | S. cerevisiae deletion strains, locus YKR001C, strain vps1, active compounds read low 1.06 | S. cerevisiae deletion strains, locus YKR026C, strain gcn3, active compounds read low 0.991 | S. cerevisiae deletion strains, locus YKR091W, strain srl3, active compounds read low 0.998 | S. cerevisiae deletion strains, locus YLL001W, strain dnm1, active compounds read low 0.997 | S. cerevisiae deletion strains, locus YLL026W, active compounds read low 0.995 | S. cerevisiae deletion strains, locus YLL041C, strain sdh2, active compounds read low 0.995 | S. cerevisiae deletion strains, locus YLR027C, strain aat2, active compounds read low 0.979 | S. cerevisiae deletion strains, locus YLR039C, strain RIC1, active compounds read low 1.08 | S. cerevisiae deletion strains, locus YLR058C, strain SHM2, active compounds read low 1.01 | S. cerevisiae deletion strains, locus YLR102C, strain apc9, active compounds read low 1.01 | S. cerevisiae deletion strains, locus YLR113W, strain HOG1, active compounds read low 0.95 | S. cerevisiae deletion strains, locus YLR221C, strain rsa3, active compounds read low 0.979 | S. cerevisiae deletion strains, locus YLR258W, strain gsy2, active compounds read low 1.01 | S. cerevisiae deletion strains, locus YLR262C, strain YPT6 (second series), active compounds read low 1.01 | S. cerevisiae deletion strains, locus YLR262C, strain YPT6, active compounds read low 1.14 | S. cerevisiae deletion strains, locus YLR268W, strain sec22, active compounds read low 1.03 | S. cerevisiae deletion strains, locus YLR320W, strain mms22, active compounds read low 0.98 | S. cerevisiae deletion strains, locus YLR330W, strain CHS5, active compounds read low 1.02 | S. cerevisiae deletion strains, locus YLR342W, strain FKS1 (second series), active compounds read low 1.07 | S. cerevisiae deletion strains, locus YLR342W, strain FKS1, active compounds read low 0.994 | S. cerevisiae deletion strains, locus YLR357W, strain rsc2, active compounds read low 0.985 | S. cerevisiae deletion strains, locus YLR370C, strain arc18, active compounds read low 0.991 | S. cerevisiae deletion strains, locus YLR371W, strain rom2, active compounds read low 1.02 | S. cerevisiae deletion strains, locus YLR384C, strain iki3, active compounds read low 1.01 | S. cerevisiae deletion strains, locus YLR418C, strain cdc73, active compounds read low 1.04 | S. cerevisiae deletion strains, locus YML016C, strain PPZ1, active compounds read low 1.01 | S. cerevisiae deletion strains, locus YML032C, strain rad52, active compounds read low 1.02 | S. cerevisiae deletion strains, locus YML120C, strain ndi1, active compounds read low 1 | S. cerevisiae deletion strains, locus YML124C, strain tub3, active compounds read low 1.02 | S. cerevisiae deletion strains, locus YMR058W, strain fet3, active compounds read low 0.913 | S. cerevisiae deletion strains, locus YMR078C, strain ctf18, active compounds read low 1.02 | S. cerevisiae deletion strains, locus YMR125W, strain sto1, active compounds read low 0.995 | S. cerevisiae deletion strains, locus YMR129W, active compounds read low 0.997 | S. cerevisiae deletion strains, locus YMR205C, strain PFK2, active compounds read low 1 | S. cerevisiae deletion strains, locus YMR223W, strain ubp8, active compounds read low 1.03 | S. cerevisiae deletion strains, locus YMR231W, strain pep5, active compounds read low 0.965 | S. cerevisiae deletion strains, locus YMR307W, strain GAS1, active compounds read low 1.03 | S. cerevisiae deletion strains, locus YNL067W, strain RPL9B, active compounds read low 1.02 | S. cerevisiae deletion strains, locus YNL071W, strain lat1, active compounds read low 0.999 | S. cerevisiae deletion strains, locus YNL128W, strain TEP1, active compounds read low 1.02 | S. cerevisiae deletion strains, locus YNL153C, strain GIM3, active compounds read low 1.02 | S. cerevisiae deletion strains, locus YNL183C, strain NPR1, active compounds read low 0.906 | S. cerevisiae deletion strains, locus YNL209W, strain ssb2, active compounds read low 0.999 | S. cerevisiae deletion strains, locus YNL233W, strain BNI4, active compounds read low 1 | S. cerevisiae deletion strains, locus YNL248C, strain rpa49, active compounds read low 1 | S. cerevisiae deletion strains, locus YNL250W, strain rad50, active compounds read low 1.02 | S. cerevisiae deletion strains, locus YNL271C, strain bni1, active compounds read low 1.04 | S. cerevisiae deletion strains, locus YNL298W, strain CLA4, active compounds read low 1.02 | S. cerevisiae deletion strains, locus YNL307C, strain MCK1, active compounds read low 1.03 | S. cerevisiae deletion strains, locus YNL322C, strain KRE1 (second series), active compounds read low 0.989 | S. cerevisiae deletion strains, locus YNR049C, strain mso1, active compounds read low 0.988 | S. cerevisiae deletion strains, locus YNR052C, strain pop2, active compounds read low 1.02 | S. cerevisiae deletion strains, locus YOL012C, strain htz1 0.984 | S. cerevisiae deletion strains, locus YOL147C, strain pex11, active compounds read low 1.02 | S. cerevisiae deletion strains, locus YOR001W, strain rrp6, active compounds read low 0.974 | S. cerevisiae deletion strains, locus YOR061W, strain CKA2, active compounds read low 1.01 | S. cerevisiae deletion strains, locus YOR069W, strain VPS5, active compounds read low 1.01 | S. cerevisiae deletion strains, locus YOR070C, strain gyp1, active compounds read low 0.989 | S. cerevisiae deletion strains, locus YOR080W, strain dia2, active compounds read low 0.983 | S. cerevisiae deletion strains, locus YOR083W, strain WHI5, active compounds read low 1.01 | S. cerevisiae deletion strains, locus YOR106W, strain vam3, active compounds read low 1.04 | S. cerevisiae deletion strains, locus YOR136W, strain idh2, active compounds read low 1.03 | S. cerevisiae deletion strains, locus YOR144C, strain elg1, active compounds read low 1.02 | S. cerevisiae deletion strains, locus YOR184W, strain ser1, active compounds read low 1.02 | S. cerevisiae deletion strains, locus YOR231W, strain MKK1, active compounds read low 0.972 | S. cerevisiae deletion strains, locus YOR265W, strain rbl2, active compounds read low 0.995 | S. cerevisiae deletion strains, locus YOR270C, strain vph1, active compounds read low 1.04 | S. cerevisiae deletion strains, locus YOR290C, strain snf2, active compounds read low 1 | S. cerevisiae deletion strains, locus YOR316C, strain cot1, active compounds read low 1.02 | S. cerevisiae deletion strains, locus YPL051W, strain arl3, active compounds read low 0.982 | S. cerevisiae deletion strains, locus YPL078C, strain atp4, active compounds read low 1.01 | S. cerevisiae deletion strains, locus YPL106C, strain sse1, active compounds read low 0.975 | S. cerevisiae deletion strains, locus YPL240C, strain hsp82, active compounds read low 1 | S. cerevisiae deletion strains, locus YPL241C, strain CIN2, active compounds read low 1.01 | S. cerevisiae deletion strains, locus YPL256C, strain CLN2, active compounds read low 0.964 | S. cerevisiae deletion strains, locus YPR119W, strain clb2, active compounds read low 1.01 | S. cerevisiae deletion strains, locus YPR141C, strain kar3, active compounds read low 1.02 | S. cerevisiae deletion strains, locus YPR163C, strain tif3, active compounds read low 1.04 | S. cerevisiae deletion strains, locus YPR167C, strain met16, active compounds read low 1.03 | S. cerevisiae deletion strains, strain wtn01, active compounds read low 1.04 | S. cerevisiae strains, strain wild type, active compounds read low 1.01
